Bioassay records as filed in PubChem BioAssay.
In the library only some 3.5% were active in any assay of this set; here they are far more common.
mHTT-CaM PPI inh – inhibitors of human mutant huntingtin-calmodulin interaction; AlphaScreen His-mHTT/GST-CaM binding, luminescence; inhibition, % at 15 µM; 3.6% of 190,000 active; P42858;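 also: 0% = both proteins with DMSO and 100% = one protein alone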
Pf apPOL block – Pf-apPOL DNA polymerase inhibition | Recombinant Pf-apPOL, molecular beacon fluorescence, 1.5 h | inhibition, % at 10 µM | 0.25% of 210,000 active
An asterisk follows results filed as active; x = no result shown. Rule as the data show it: active = inhibition above about 50%; inactive = the rest.

SMILES	mHTT-CaM PPI inh	Pf apPOL block
COc1ccc(C2CC(c3cccc(Br)c3)Nc3ncnn32)c(OC)c1 (stereo unspecified)	41	-9
CSc1sc(C(=O)NNC(=O)Nc2ccc(OC(F)(F)F)cc2)c2c1C1(CCC2)SCCS1	x	-16
Fc1ccc(C2Oc3ccc(Cl)cc3C3CC(c4ccco4)=NN32)cc1F (stereo unspecified)	82*	-17
C=CC(=O)Nc1ccc(-c2nc3ccc(NC(=O)C=C)cc3[nH]2)cc1	1	6
COc1cc(S(=O)(=O)N2CCN(c3ccc(F)cc3)CC2)c(OC)cc1Br	1	-6
COc1ccc(-c2nc3cccnc3n2C2CCN(C(=O)Nc3cccc(C)c3)C2)cc1 (stereo unspecified)	62*	-2
Nc1ccnc(=O)[nH]1	x	105*
Cc1ccccc1-c1cncc(C(=O)NCCN(C)C)c1	4	-5
O=C1C(Nc2cccc(I)c2)=C(N2CCCC2)C(=O)c2ccccc21	99*	27
COc1cc(C(=O)N2C(=S)C(c3ccccc3)=NC23CCCCC3)cc(OC)c1OC	4	-3
COc1ccc(N2CCN(c3ncc4c(n3)CCN(Cc3cccc(F)c3)C4)CC2)cc1	51*	-4
O=C(O)C1CCC(N2C(=O)c3cc(Cl)c(Cl)cc3C2=O)CC1 (stereo unspecified)	-1	2
O=[N+]([O-])c1cc(SCc2ccco2)c2c(C3OCCO3)nn(-c3ccccc3)c2c1	78*	-2
COc1cc([N+](=O)[O-])cc2c1NC(c1ccccc1)C1CC=CC21 (stereo unspecified)	46	9
Cc1ccccc1-n1[nH]c(C)c(C=Nc2cc([N+](=O)[O-])cc([N+](=O)[O-])c2O)c1=O	53*	-2
CC(=O)n1c2c(c3ccccc31)OC(N)=C(C#N)C2c1ccc(C(C)C)cc1 (stereo unspecified)	50*	4
COCCNC(=O)N1CCC2(CC1)Nc1cc(F)ccc1-n1cccc12	36	6
CCOc1ccc(/C=C2/C(=O)ON=C2C)cc1Cl	67*	6
Cc1ccn2c(NC(=O)CC(C)C)c(-c3cccc(F)c3)nc2c1	3	-4
COc1ccc(Br)cc1/C=C1\N=C(c2ccc(Cl)c([N+](=O)[O-])c2)OC1=O	-6	4
CN1CCC(NC(=O)c2ccc3c(c2)N(C(=O)c2ccc(F)cc2)CC3)CC1	0	-1
CCOCC(=O)NCC1CC(=O)N(c2ccc(Cl)cc2)C1 (stereo unspecified)	-22	-9
CCn1cc2c3c(cccc31)CN(C(=O)c1ccco1)CC2	-8	-2
O=C(Nc1ccccc1)N1CCc2[nH]cnc2C1c1ccccn1 (stereo unspecified)	51*	-3
CCCNC(=O)NC12CC3CC(CC(C3)C1)C2	-2	1
SMILES	mHTT-CaM PPI inh	Pf apPOL block
CCCCC[C@H](C)N1C[C@@H](COCc2ccccc2)Oc2cc(N3CC[C@H](O)C3)ccc2S1(=O)=O	88*	-8
CCN(CCCNC(=O)Cc1cn(C)c2ccccc12)c1cccc(C)c1	71*	-5
Ic1ccc2c(c1)C1C=CCC1C(c1ccncc1)N2 (stereo unspecified)	95*	6
COc1ccc(C2C=C(c3ccc(F)cc3)Nc3nnnn32)c(OC)c1 (stereo unspecified)	4	-6
CC(C)CC(=O)N1CCc2c(c(C(=O)NCc3ccccc3)nn2C)C1	18	-7
CC(C)n1cc(C2=CCN(C(=O)Nc3ccc4c(c3)OCCO4)CC2)c2cccnc21	61*	-5
COc1ccc(-n2nc3c(c2NC(=O)c2ccc(Br)cc2)CSC3)cc1	30	5
O=C(O)Cn1nnnc1SCC(=O)Nc1cccc([N+](=O)[O-])c1	-3	3
Cc1ccc2nc(/C(C#N)=C/c3ccc(O)c([N+](=O)[O-])c3)[nH]c2c1	59*	0
NS(=O)(=O)c1ccc2c(c1)C1C=CCC1C(C(=O)O)N2 (stereo unspecified)	40	-1
O=C(NCc1ccnc(N2CCSCC2)c1)Nc1ccccc1Br	-3	-1
CCCCCC1(C)NC(=S)N(c2ccc(Cl)cc2)N1 (stereo unspecified)	-2	x
Cc1ncn(CC(=O)Nc2ccc(F)cc2)c(=O)c1C	-7	-1
CC1(C)CC(=O)C2=C(C1)Nc1ncnn1C2c1ccccc1 (stereo unspecified)	-2	0
CN(C1CCCCC1)S(=O)(=O)c1ccc(C(=O)Nc2nc(-c3ccccn3)cs2)cc1	99*	-7
CN1c2ccccc2C(=O)NC12CCN(C(=O)NCCc1ccccc1)CC2	2	-7
COc1ccc(OC)c(NC(=O)c2c(NC(=O)c3ccccc3F)sc3c2CCCC3)c1	-4	-24
Cn1cc(C(c2ccc([N+](=O)[O-])o2)c2cn(C)c3ccccc23)c2ccccc21	65*	0
Cc1oc2cc3oc(=O)c4c(c3cc2c1C)CCC4	-8	58*
CN1CCc2cc(C(CNC(=O)c3cccs3)N3CCOCC3)ccc21 (stereo unspecified)	95*	-19
O=C(NCc1ccccc1F)c1ccc(-c2cccnc2)nc1	-1	-3
COc1ccc(CN2CCc3nc(N4CCN(c5ncccn5)CC4)ncc3C2)c(OC)c1	100*	-1
COc1ccc(/C=C/c2nc(N)nc(-c3ccccc3O)n2)cc1	32	-5
Cc1cccc(CNC(=O)c2nn(C)c3c2CN(C(=O)C2CCC2)CC3)c1	37	-10
CC(C)CCNC(=O)C1(C)CCC(=O)N1Cc1cccc(F)c1 (stereo unspecified)	-7	-1
SMILES	mHTT-CaM PPI inh	Pf apPOL block
O=C(Nc1ccc([N+](=O)[O-])cc1)C1C(c2ccccc2)C1(Cl)Cl (stereo unspecified)	94*	-8
COc1cccc(OCc2cc(C3Nc4ccccc4C(=O)N3Cc3ccco3)ccc2OC)c1 (stereo unspecified)	28	-8
COc1cccc(Nc2nc3ccncc3n(C(C)C)c2=O)c1	13	2
O=C(c1cccs1)N1CCN(C(=O)C2CCCCC2)CC1	x	-8
COc1ccc(C=Nc2ccc(C(N)=O)cc2)cc1O	-4	-1
NNc1ncnc2ccccc12	100*	x
NCCNC(=O)/C(=C1\Nc2ccc([N+](=O)[O-])cc2N1)[N+](=O)[O-]	63*	3
COc1ccc(CC(C)(O)CNC(=O)C(C)(C)C)cc1 (stereo unspecified)	-2	-8
COc1ccc(Cc2nc(-c3cccc(-c4ccn[nH]4)c3)no2)cc1	32	-4
Cc1cccc(N2CCN(C(=O)CN3CCN(C(=O)Nc4ccccc4)CC3=O)CC2)c1C	13	-14
COc1ccc(/C=C2/N=C(c3c(-c4ccccc4)noc3C)OC2=O)cc1	-1	2
Cc1ccnc(N2CCCC(C(=O)N3CCN(c4cc(Cl)ccc4C)CC3)C2)n1 (stereo unspecified)	90*	-5
CCCCN(CC)S(=O)(=O)c1ccc(C(=O)Nc2nnc(C)o2)cc1	22	-13
O=C(NCCc1ccccc1)N1CCC2(CC1)Nc1cc(F)ccc1-n1cccc12	56*	-4
COc1ccc(OC)c(CN2CCc3nc(N4CCCC4)ncc3C2)c1	0	7
N=c1c(C(=O)NCc2ccco2)cc2c(=O)n3ccccc3nc2n1Cc1cccnc1	14	-3
Cc1ccc(Nc2c3c4c(cccc4n(C)c2=O)C(=O)c2ccccc2-3)cc1	36	-2
CC(C)(C)c1ccc(C(=O)NCc2cccs2)cc1	-7	0
